# ChEMBL document CHEMBL1961873, “Compounds: GSK PKIS; Assays: Nanosyn kinase panel” (2012)
# Molecular target: Tyrosine-protein kinase FRK (Homo sapiens) (UniProt P42685);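 note: reported percent inhibition is a mean value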
# Conditions: at 1 µM
# Sequence of Tyrosine-protein kinase FRK (Homo sapiens) (P42685 whole entry): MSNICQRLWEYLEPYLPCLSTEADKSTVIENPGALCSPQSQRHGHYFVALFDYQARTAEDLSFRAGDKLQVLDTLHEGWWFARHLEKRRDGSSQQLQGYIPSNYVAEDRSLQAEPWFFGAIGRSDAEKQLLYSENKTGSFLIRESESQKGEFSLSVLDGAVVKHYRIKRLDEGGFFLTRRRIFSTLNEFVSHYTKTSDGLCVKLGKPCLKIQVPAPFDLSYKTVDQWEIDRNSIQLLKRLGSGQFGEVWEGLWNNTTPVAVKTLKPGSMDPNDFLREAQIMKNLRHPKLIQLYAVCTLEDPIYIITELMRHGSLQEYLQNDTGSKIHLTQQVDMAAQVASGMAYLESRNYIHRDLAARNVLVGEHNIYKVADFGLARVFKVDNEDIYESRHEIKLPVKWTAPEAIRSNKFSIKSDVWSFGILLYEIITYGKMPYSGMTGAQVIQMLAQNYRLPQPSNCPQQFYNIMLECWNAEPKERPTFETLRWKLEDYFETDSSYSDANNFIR
row,Compound,inhibition [%]
1,Cc1cc(O)cc(C)c1/C=C/c1cncc(-c2nn[nH]n2)c1,33.8
2,Nc1nc(-c2ccc3c(c2)C(=Cc2cc(Br)c(O)c(Br)c2)C(=O)N3)cs1,3.29
3,COc1cccc(-n2ncc3c(N/N=C/c4cccc(F)c4)ncnc32)c1,2.7
4,COC(=O)Nc1nc2cc(Oc3ccc(NC(=O)Nc4cccc(C(=O)O)c4)cc3)ccc2[nH]1,0.91
5,Cc1nn(C)c2cc(N(C)c3ccnc(Nc4cccc(S(N)(=O)=O)c4)n3)ccc12,11.6
6,COc1cc2ncn(-c3cc(OCc4ccccc4Cl)c(C(N)=O)s3)c2cc1OC,2.45
7,CC(=O)Nc1cccc(C#Cc2cncnc2Nc2ccc(OCc3cccc(F)c3)c(Cl)c2)n1,1.2
8,COc1ccc(COc2ccc(Cc3cnc(N)nc3N)cc2OC)cc1,2.07
9,Nc1nc(-c2ccccn2)c(-c2ccc3ncccc3n2)s1,1.57
10,CC1=C(C(=O)Nc2ccc3[nH]ncc3c2)C(c2ccc3ccccc3c2)CC(=O)N1 (centres undefined),17.3
11,Cn1cc(C=C2C(=O)Nc3cccnc32)c2ccccc21,3.75
12,COc1ccc(-c2coc3ncnc(N)c23)cc1,2.14
13,CS(=O)(=O)CCNCc1nc(-c2ccc3ncnc(Nc4ccc(F)c(Cl)c4)c3c2)cs1,2.43
14,O=C1Nc2ccc(C(=O)c3ccco3)cc2C1=Cc1cc(Cl)c(O)c(Cl)c1,7.16
15,COc1cc2ncn(-c3cc(O[C@H](C)c4ccccc4Cl)c(C(N)=O)s3)c2cc1OC,2.07
16,CS(=O)(=O)CCN(CC#N)Cc1ccc(-c2ccc3ncnc(Nc4ccc(OCc5cccc(F)c5)c(Cl)c4)c3c2)o1,2.48
17,CC(C)=Cc1cccc2c1/C(=N/Nc1ccc(S(N)(=O)=O)cc1)C(=O)N2,5.49
18,CCn1c(-c2nonc2N)nc2c(C#CC(C)(C)O)nc(OC[C@@H](N)c3ccccc3)cc21,1.5

# Molecular target: Protein-tyrosine kinase 2-beta (Homo sapiens) (UniProt Q14289);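 note: reported as mean percent inhibition of PYK2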
# Conditions: at 0.1 µM
# Sequence of Protein-tyrosine kinase 2-beta (Homo sapiens) (Q14289 whole entry, looked up): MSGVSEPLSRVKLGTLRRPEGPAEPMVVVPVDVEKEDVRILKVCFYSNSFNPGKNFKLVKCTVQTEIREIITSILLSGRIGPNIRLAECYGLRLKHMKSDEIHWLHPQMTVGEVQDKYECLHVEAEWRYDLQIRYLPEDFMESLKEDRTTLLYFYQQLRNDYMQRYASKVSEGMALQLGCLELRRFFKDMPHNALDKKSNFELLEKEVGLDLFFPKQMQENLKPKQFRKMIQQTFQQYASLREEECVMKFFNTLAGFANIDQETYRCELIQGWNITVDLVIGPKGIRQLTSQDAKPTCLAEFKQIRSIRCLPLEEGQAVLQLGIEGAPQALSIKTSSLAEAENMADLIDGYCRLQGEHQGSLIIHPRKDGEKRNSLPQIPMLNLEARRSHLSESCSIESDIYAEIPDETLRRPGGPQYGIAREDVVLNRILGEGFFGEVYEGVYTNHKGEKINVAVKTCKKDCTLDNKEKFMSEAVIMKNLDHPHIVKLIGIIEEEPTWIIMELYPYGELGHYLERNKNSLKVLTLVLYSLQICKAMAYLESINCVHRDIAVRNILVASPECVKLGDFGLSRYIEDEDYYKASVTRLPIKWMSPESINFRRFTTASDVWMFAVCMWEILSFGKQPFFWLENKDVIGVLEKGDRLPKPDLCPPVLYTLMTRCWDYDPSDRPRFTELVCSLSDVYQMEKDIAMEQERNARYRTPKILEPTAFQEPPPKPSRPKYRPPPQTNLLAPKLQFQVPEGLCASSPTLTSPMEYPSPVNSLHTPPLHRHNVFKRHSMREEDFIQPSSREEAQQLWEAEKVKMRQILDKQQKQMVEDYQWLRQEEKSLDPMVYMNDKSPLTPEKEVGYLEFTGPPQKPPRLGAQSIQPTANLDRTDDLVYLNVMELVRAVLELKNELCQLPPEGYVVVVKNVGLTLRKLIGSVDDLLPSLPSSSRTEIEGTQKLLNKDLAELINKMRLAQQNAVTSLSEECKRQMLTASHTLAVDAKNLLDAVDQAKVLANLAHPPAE
row,Compound,inhibition [%]
1,Nc1ncnc2occ(-c3ccc(NC(=O)Nc4cc(C(F)(F)F)cc(C(F)(F)F)c4)cc3)c12,8.32
2,CCn1c(-c2nonc2N)nc2c(N3CCCC3)nccc21,1.2
3,CCn1c(-c2nonc2N)nc2cnc(Oc3cccc(NC(=O)c4ccc(OCCN5CCOCC5)cc4)c3)cc21,4.56
4,COc1ccccc1Nc1ncc(-c2ccccc2)o1,0.49
5,Cc1cccc(-c2n[nH]cc2-c2ccc3ncccc3n2)n1,-4.16
6,CC1=C(C(=O)Nc2ccc3[nH]ncc3c2)C(c2ccc(F)cc2)NC(=O)N1 (centres undefined),10.1
7,CCCN1CCC=C(c2ccc(Nc3nc(Nc4ccccc4C(N)=O)c4cc[nH]c4n3)c(C)c2)C1,78
8,CS(=O)(=O)Nc1ccc(N/C=C2\C(=O)Nc3ccccc32)cc1,-3.21
9,CCN1CCC(CC(=O)Nc2n[nH]c3nc(-c4cccs4)c(Br)cc23)CC1,-9.91
10,CS(=O)(=O)CCNCc1ccc(-c2ccc3ncnc(Nc4ccc(OCc5cccc(F)c5)c(C(F)(F)F)c4)c3c2)o1,9.54
11,COc1ccc(-c2nn3ncccc3c2-c2ccnc(Nc3ccc(Cl)c(C(F)(F)F)c3)n2)cc1,5.54
12,c1cnn2ncc(-c3ccnc(Nc4ccc5c(c4)OCCO5)n3)c2c1,32.6
13,CCn1c(-c2nonc2N)nc2cncc(C(=O)N3CC[C@H](N)C3)c21,10.8
14,NCc1ccc(-c2nc(-c3ccc(Cl)c(O)c3)c(-c3ccncc3)[nH]2)cc1,3.97
15,COc1cc2ncn(-c3cc(OCc4ccccc4C(F)(F)F)c(C(N)=O)s3)c2cc1OC,2.32
16,COc1ccc(-c2ccncc2)cc1C(N)=O,5.98
17,Cc1cc(O)cc(C)c1/C=C/c1cncc(-c2nn[nH]n2)c1,12.8
18,Nc1nc(-c2ccc3c(c2)C(=Cc2cc(Br)c(O)c(Br)c2)C(=O)N3)cs1,-1.15
19,COc1cccc(-n2ncc3c(N/N=C/c4cccc(F)c4)ncnc32)c1,9.51
20,COC(=O)Nc1nc2cc(Oc3ccc(NC(=O)Nc4cccc(C(=O)O)c4)cc3)ccc2[nH]1,-5.8
21,Cc1nn(C)c2cc(N(C)c3ccnc(Nc4cccc(S(N)(=O)=O)c4)n3)ccc12,9.35
22,COc1cc2ncn(-c3cc(OCc4ccccc4Cl)c(C(N)=O)s3)c2cc1OC,-1.12
23,CC(=O)Nc1cccc(C#Cc2cncnc2Nc2ccc(OCc3cccc(F)c3)c(Cl)c2)n1,-2.77
24,COc1ccc(COc2ccc(Cc3cnc(N)nc3N)cc2OC)cc1,-3.39
25,Nc1nc(-c2ccccn2)c(-c2ccc3ncccc3n2)s1,8.82
26,CC1=C(C(=O)Nc2ccc3[nH]ncc3c2)C(c2ccc3ccccc3c2)CC(=O)N1 (centres undefined),3.97
